Here are results for 10 molecules from PubChem BioAssay.

A short description of assay [1]: optical density shifts of acrAB sulA E. coli – strain DRC41, OD650, 48 h, E. coli filamentation inducer project, primary screen (AID 1152).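 Also: E. coli MC1000 strain DRC41 lacking acrAB efflux pump and sulA.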 The conditions noted are these: higher = more signal, called active from +8 up or from −8 down.
A short description of assay [2]: probe aLefty1 binding on compound microarray – biochemical, small-molecule microarray, 635/667 nm fluorescence, primary screen (AID 1153).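 Also: score merges spot fluorescence with signal-to-noise ratio from the scanned slide images.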 The conditions noted are these: higher = more signal.
Assay [3] can be described thus: plasmodial surface anion channel blockers, osmotic lysis – cell-based, P. falciparum Indochina, OD700, 1 h, primary screen (AID 1154). The conditions noted are these: P. falciparum Indochina infected RBC osmotic lysis, higher = more signal, called active from +8 up or from −8 down.
The nature of assay [4]: plasmodial surface anion channel blockers, osmotic lysis – cell-based, P. falciparum Indochina, OD700, 2 h, primary screen (AID 1155).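 Also: lysis reports solute entry through the parasite surface anion channel PSAC.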 The conditions noted are these: P. falciparum Indochina infected erythrocytes, higher = more signal, called active from +8 up or from −8 down.
Assay [5] is described as follows: changes in parasitized red cell lysis, either direction – P. falciparum Indochina, OD700, 3 h, PSAC antagonist project, primary screen (AID 1156). The conditions noted are these: P. falciparum-infected erythrocytes, osmotic lysis, higher = more signal, called active from +8 up or from −8 down.
Assay [6] can be described thus: plasmodial surface anion channel blockers, osmotic lysis – cell-based, P. falciparum Indochina, OD700, 18 h, primary screen (AID 1157). The conditions noted are these: P. falciparum Indochina infected erythrocytes, osmotic lysis OD700, 18 h; higher = more signal, called active from +8 up or from −8 down.
Assay [7] is described as follows: S6 kinase pathway phospho-S6 level changes – cell-based, A549, cytoblot, luminescence, serum-stimulated, primary screen (AID 1158).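 Also: serum-stimulated A549 lung adenocarcinoma cells; signal is phosphorylated S6 detected by cytoblot immunostaining with HRP secondary.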 The conditions noted are these: 5 h, higher = more signal.
For assay [8], the target named is NADPH oxidase 2 (Homo sapiens) (UniProt P04839). Kind of assay: compounds shifting NOX2 Amplex Red fluorescence – cell-based, HEK293-NOX2, PMA-stimulated, NOX inhibitor project, primary screen (AID 1159). Also: test concentration not given here. The conditions noted are these: 45 min, higher = more signal, called active from +8 up or from −8 down.
Sequence of NADPH oxidase 2 (Homo sapiens) (P04839 whole entry, looked up): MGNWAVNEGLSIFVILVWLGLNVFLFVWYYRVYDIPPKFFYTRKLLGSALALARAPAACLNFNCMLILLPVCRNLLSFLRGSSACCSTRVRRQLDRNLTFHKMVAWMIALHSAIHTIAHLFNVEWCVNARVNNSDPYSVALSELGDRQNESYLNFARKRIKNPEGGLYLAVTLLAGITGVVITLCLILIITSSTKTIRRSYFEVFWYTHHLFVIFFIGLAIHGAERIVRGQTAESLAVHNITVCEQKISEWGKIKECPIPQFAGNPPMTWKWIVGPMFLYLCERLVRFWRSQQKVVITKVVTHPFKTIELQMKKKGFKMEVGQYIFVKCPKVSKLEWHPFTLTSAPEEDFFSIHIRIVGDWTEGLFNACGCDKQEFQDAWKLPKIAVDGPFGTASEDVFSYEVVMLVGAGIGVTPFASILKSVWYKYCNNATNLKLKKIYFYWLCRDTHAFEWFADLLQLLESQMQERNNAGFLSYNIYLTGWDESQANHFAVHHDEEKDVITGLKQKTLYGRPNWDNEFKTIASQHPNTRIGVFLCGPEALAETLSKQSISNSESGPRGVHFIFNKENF
Assay [9] concerns the target NADPH oxidase 4 (Homo sapiens) (UniProt Q9NPH5). Put plainly: compounds shifting NOX4 Amplex Red fluorescence – cell-based, HEK293-NOX4, tetracycline-induced, NOX inhibitor project, primary screen (AID 1160). The conditions noted are these: HEK293-NOX4, Amplex Red H2O2 fluorescence, 45 min; higher = more signal, called active from +8 up or from −8 down.
For assay [10], the target named is NADPH oxidase 5 (Homo sapiens) (UniProt Q96PH1). Kind of assay: compounds shifting NOX5 Amplex Red fluorescence – cell-based, HEK293-NOX5, NOX inhibitor project, primary screen (AID 1161). The conditions noted are these: HEK293-NOX5, ionomycin, 45 min, higher = more signal.
Sequence of NADPH oxidase 5 (Homo sapiens) (Q96PH1 whole entry, looked up): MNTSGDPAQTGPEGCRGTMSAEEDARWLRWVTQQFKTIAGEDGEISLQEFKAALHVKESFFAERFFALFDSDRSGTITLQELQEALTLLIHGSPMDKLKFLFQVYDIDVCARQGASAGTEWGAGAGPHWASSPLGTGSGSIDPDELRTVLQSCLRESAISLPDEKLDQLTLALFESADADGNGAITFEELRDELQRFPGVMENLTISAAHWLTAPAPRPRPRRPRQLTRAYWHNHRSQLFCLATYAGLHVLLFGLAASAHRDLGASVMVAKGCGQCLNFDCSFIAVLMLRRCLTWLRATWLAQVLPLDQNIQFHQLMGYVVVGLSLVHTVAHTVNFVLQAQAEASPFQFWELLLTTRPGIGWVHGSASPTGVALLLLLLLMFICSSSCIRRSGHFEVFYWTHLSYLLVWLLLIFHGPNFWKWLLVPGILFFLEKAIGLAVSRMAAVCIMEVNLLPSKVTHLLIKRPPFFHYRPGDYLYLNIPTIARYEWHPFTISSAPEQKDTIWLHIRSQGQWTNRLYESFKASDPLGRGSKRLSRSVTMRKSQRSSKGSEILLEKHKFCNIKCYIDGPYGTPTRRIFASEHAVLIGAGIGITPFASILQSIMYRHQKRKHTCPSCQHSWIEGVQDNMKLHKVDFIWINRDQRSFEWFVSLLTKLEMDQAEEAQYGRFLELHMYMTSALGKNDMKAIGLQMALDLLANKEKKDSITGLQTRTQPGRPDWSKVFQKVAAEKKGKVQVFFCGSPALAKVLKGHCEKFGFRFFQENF

The structures appear in SMILES notation. Activity calls are given as the source filed them.

Sequence of NADPH oxidase 4 (Homo sapiens) (Q9NPH5 whole entry, looked up): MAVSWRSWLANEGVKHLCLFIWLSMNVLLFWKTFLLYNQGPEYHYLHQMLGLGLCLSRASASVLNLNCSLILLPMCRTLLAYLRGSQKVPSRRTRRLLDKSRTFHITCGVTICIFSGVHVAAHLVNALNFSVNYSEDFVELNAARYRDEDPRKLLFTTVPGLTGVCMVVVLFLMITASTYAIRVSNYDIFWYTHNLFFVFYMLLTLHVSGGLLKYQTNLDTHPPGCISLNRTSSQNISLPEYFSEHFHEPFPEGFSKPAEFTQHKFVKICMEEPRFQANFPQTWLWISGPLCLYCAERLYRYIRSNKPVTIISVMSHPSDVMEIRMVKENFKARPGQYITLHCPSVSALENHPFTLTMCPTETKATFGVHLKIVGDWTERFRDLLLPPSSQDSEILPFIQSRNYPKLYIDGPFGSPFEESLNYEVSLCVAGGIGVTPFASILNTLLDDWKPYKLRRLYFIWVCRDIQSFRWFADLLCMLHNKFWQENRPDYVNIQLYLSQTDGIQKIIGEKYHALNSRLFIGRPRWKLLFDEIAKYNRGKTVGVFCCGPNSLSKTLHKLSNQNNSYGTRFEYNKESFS

Turning to `O=C1C2C=CC(C(O)c3ccc(Br)cc3)N(Nc3ccccc3F)C2C(=O)N1c1ccccc1` (stereo not given), the z-score in assay [1] was 0.894 (inactive); in [3] it was 3.67 (inactive); in assay [4], -0.0291 (inactive); in assay [5], -0.834 (inactive); in assay [6] it was -1.01 (inactive); in [7], 0.79. The z-score in [8] is -1.35 (inactive); in assay [9], -2.56 (inactive); in assay [10] it was -0.774. In [2], this molecule showed a composite z-score of -0.192.
`CC(C)(C)OC(=O)CC[C@]1(C(=O)NCc2ccccc2)N=C(c2ccc(OCCCO)cc2)O[C@H]1c1ccccc1CN=[N+]=[N-]`: the z-score was 0.829 (inactive) in [1]; 25.3 (active) in assay [3]; 12.3 (active) in assay [4]; 3.22 (inactive) in assay [5]; 1.65 (inactive) in assay [6]; 0.224 in assay [7]. Besides, the z-score in assay [8] is -0.174 (inactive); in assay [9] it was -0.533 (inactive); in [10] it was -1.47. Also, the composite z-score in [2] worked out at 0.146.
As to `CC(C)C[C@@H]1NC(=O)[C@@H]2C[C@H](C(=O)NCCCCN(C)C)[C@H](c3cccc(OCCO)c3)N2C1=O`, the z-score in [1] is 0.471 (inactive); in assay [3], 4.21 (inactive); in assay [4], 0.239 (inactive); in assay [5] it was 0.931 (inactive); in assay [6] it was 0.128 (inactive); in [7], 0.422. In addition, the z-score is 1.46 (inactive) in assay [8], 1.13 (inactive) in assay [9] and 0.903 in assay [10]. The molecule further came in with a composite z-score in assay [2] of 0.0945.
`CCCCC(=C=CC[C@@H](O)c1ccccc1OCCO)C[C@@H](O)COCc1ccccc1`: the z-score was 1.47 (inactive) in assay [1]; 17.5 (active) in [3]; 1.74 (inactive) in assay [4]; -0.255 (inactive) in [5]; -0.385 (inactive) in [6]; 1.51 in [7]. The z-score was -0.123 (inactive) in [8], -0.101 (inactive) in assay [9] and -2.04 in assay [10]. In assay [2], the composite z-score was 0.117.
Turning to `C=CC[C@]1(C(=O)NCCN2CCOCC2)N=C(c2ccc(OCCCO)cc2)O[C@H]1c1ccccc1CN=[N+]=[N-]`, the z-score was 1.33 (inactive) in [1]; 18.6 (active) in assay [3]; 1.83 (inactive) in assay [4]; 2.57 (inactive) in assay [5]; 0.79 (inactive) in assay [6]; 0.202 in assay [7]. Also, the z-score in [8] is 2.07 (inactive); in [9] it was 1.16 (inactive); in assay [10], -0.426. In assay [2], this molecule returned a composite z-score of -0.264.
`C=CCC(OC(C)=O)[C@@H]1[C@@H](N(Cc2cc3ccccc3o2)C(=O)Cc2ccc(F)cc2)c2cc(OCCCO)ccc2N1C(=O)c1ccc2ccccc2c1` (stereo not given in full): the z-score in [1] was -0.959 (inactive); in assay [3], 1.18 (inactive); in assay [4], 0.305 (inactive); in [5] it was -0.97 (inactive); in [6] it was 0.112 (inactive); in assay [7], -0.448. The z-score in assay [8] was 0.512 (inactive); in [9], 0.957 (inactive); in assay [10], 2.34. This molecule came in with a composite z-score in assay [2] of 0.106.
For `COC(=O)[C@@]1(Cc2ccc(OC)cc2)[C@H]2c3cc(C(=O)N(C)C)n(C[C@H](O)CO)c3C[C@H]2CN1C(=O)c1ccccc1`, the z-score in assay [1] was -1.99 (inactive); in assay [3] it was 5.61 (inactive); in assay [4], 0.936 (inactive); in assay [5] it was 1.98 (inactive); in [6] it was 1.23 (inactive); in assay [7], -0.364. The z-score in assay [8] was 0.452 (inactive); in assay [9], -0.281 (inactive); in [10], -0.527. Also, the composite z-score in assay [2] is 0.523.
On to `CCOC(=O)c1ccc(NC(=O)O[C@H]2[C@H](OC(=O)Nc3ccc4c(c3)OCO4)[C@H](OC(=O)Nc3ccc4c(c3)OCO4)[C@@H](OC)O[C@@H]2CO)cc1`, for which the z-score was -0.351 (inactive) in assay [1]; 23.4 (active) in assay [3]; 6.99 (inactive) in assay [4]; 0.726 (inactive) in assay [5]; 1.55 (inactive) in assay [6]; -0.535 in assay [7]. Moreover, the z-score in [8] is -0.984 (inactive); in assay [9] it was -0.54 (inactive); in [10] it was -1.28. This molecule also had a composite z-score in assay [2] of 0.408.
On to `C=C(C)[C@@H]1CC=C(C(O)C2C=CC3C(=O)N(c4ccccc4)C(=O)C3N2Nc2ccccc2F)CC1` (stereo not given in full), for which the z-score in assay [1] is -1.79 (inactive); in [3], 0.19 (inactive); in assay [4], 1.01 (inactive); in [5] it was 0.039 (inactive); in [6], 1.1 (inactive); in assay [7], -1.23. In addition, the z-score in assay [8] is 0.032 (inactive); in assay [9] it was -1.64 (inactive); in assay [10], -2.14. Also, the composite z-score in assay [2] was found to be 0.744.
With `CCOC(=O)C[C@H]1[C@H](OC(=O)c2cc3ccccc3oc2=O)[C@@H](NC(=O)c2ccc(-c3ccccc3)cc2)c2cc(OCCCO)ccc2N1C(=O)c1ccc2ccccc2n1`, the z-score in [1] is -0.216 (inactive); in assay [3], 3.37 (inactive); in assay [4] it was 1.07 (inactive); in assay [5] it was 0.723 (inactive); in assay [6], 0.523 (inactive); in [7] it was -0.577. The results for the z-score in [8], in assay [9] and in assay [10] were 0.858 (inactive), 0.688 (inactive) and 1.11, respectively. In [2], this molecule yielded a composite z-score of 0.132.
